High-throughput results (PubChem BioAssay)
A selection: hits, their analogues and other compounds. The true share with any hit is near 2.6%.
ATXN2 expr inh – inhibitors of ATXN2 expression; HEK-293 ATXN2-luciferase reporter, luminescence, 24 h; Potency, µM (series often up to 57 µM), for inactives: at the highest dose activity change, negative = inhibition, usual class: inhibitors; actives 0.72% (n = 360,000); AID 1745845; note: potency is the fitted concentration of half-maximal effect; % is set by controls: 0 for no effect and ±100 for the full control effect; nearly all actives have a fitted effect of over 55% in size
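qHTS (up to 57 uM final) was run with 24 h compound exposure of reporter cells at 37 °C. Each well was multiplexed: SteadyGlo luminescence measured ATXN2-luciferase expression after a fluorogenic Gly-Phe-AFC viability readout (25 uM final).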
TGFb inhibitor – TGF-b pathway inhibition; Potency, µM (doses to about 46.1 µM), for the others: at the top dose activity, negative = inhibition, usual class: inhibitors; actives 1.2% (n = 410,000); HepG2 CAGA-GFP TGF-b/SMAD3 reporter, GFP fluorescence, 18 h; TGF-beta stimulated, 500 pg/mL final; AID 588855; note: potency is the fitted concentration of half-maximal effect; % is set by controls: 0 for no effect and ±100 for the full control effect; nearly all actives have a fitted effect of over 65% in size
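First, reporter cells (HEPG2 CAGA-GFP) rested 2 h at 37 degrees C. Next, compounds were pinned in and TGF-beta added to 500 pg/mL final. After 18 h, GFP was imaged per cell and summed per well.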
uPA generation – inhibitors of cell surface uPA generation; AID 540303; Potency, µM (top dose mostly 38.3 µM), inactives show at the top dose activity change, negative = inhibition, actives largely listed as inhibitors; actives 0.31% (n = 330,000); cell surface uPA generation assay, qHTS; active = well fitted inhibition curve with a large enough effect; inconclusive = small, poorly fitted or top-dose-only effect; inactive = no such curve, though single readings can be large or run the other way; tested in mouse RAW 264.7 cells; note: potency is the fitted concentration of half-maximal effect; % is set by controls: 0 for no effect and ±100 for the full control effect; nearly all actives have a fitted effect of over 55% in size
Giardia killer – Giardia lamblia killing | Giardia lamblia trophozoite viability | activity change, % at 7.66 µM, hits read low | actives 0.15% (n = 340,000); in the data active = activity change below about -80%; inconclusive = between about -30% and that limit;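 note: parasites exposed to compound for two days anaerobically before the ATP read; % is set by controls: 0 for no effect and ±100 for the full control effect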
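Trophozoites 100 cells/well + cpd; 48 hrs, 37 deg C, anaerobic. ATPLite 1-Step added, 15-30 min RT, luminescence read (ATP-based viability).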
HepG2 tox – counter-screen for TGF-b inhibitors: cytotoxicity in HepG2 cells | HepG2 CAGA-GFP viability, ATP luminescence, 18 h | Potency, µM (titrated, usually from 46.1 µM), for the others: top-dose activity change, negative = cytotoxicity, most hits filed as cytotoxic | actives 0.76% (n = 410,000) | AID 588856; note: potency is the fitted concentration of half-maximal effect
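CellTiter-Glo luminescence gave cytotoxicity after 18 hours at 37 degrees C. The cells were HepG2 CAGA-GFP in 1% FBS DMEM, stimulated with 500 pg/mL TGF-beta after compound addition. %Activity was normalised to no-cell wells (complete cell-killing) and DMSO (no toxicity), and curves were fitted and classified.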
S2 tox – reduces viability in counter-screen for ATXN expression inhibitors; S2 cells (HEK-293 line with an ATXN2-luciferase reporter) viability, CellTiter-Fluor protease fluorescence, 24 h; Potency, µM (doses to about 56.7 µM), actives largely listed as cytotoxic; actives 0.49% (n = 400,000); note: potency is the fitted concentration of half-maximal effect; nearly all actives have a fitted effect of over 40% in size
* = called active by the depositor; i = inactive; u = inconclusive; x = not tested or not shown; ! = repeats disagree; [ ] = dose if it differs, or a comment. Unless noted, calls come from the whole dose curve; as a rule, active = well fitted curve in the direction sought with a large enough effect; inconclusive = small, poorly fitted or top-dose-only effect, or another doubt; inactive = no such curve, though single readings can be large; an effect the other way counts as inactive or inconclusive.

SMILES | ATXN2 expr inh | TGFb inhibitor | uPA generation | Giardia killer | HepG2 tox | S2 tox
CC(=O)C1C(N2CC2)CC2C3CC=C4CC(O)CCC4(C)C3CCC21C (stereo not given) | 0.0% | -8.3% | -12.3% | 5.4 | -2.8% | 14.1µM*
CC1=CC2/C=C(\C)CCC(O)C(O)/C=C/C(=O)C23C(=O)NC(CC(C)C)C3C1C (stereo not given) | u | 3.16µM* | 1µM* | -28.0 | -116.5% | x
COc1ccc(C(O)P(=O)(OC2CCCCC2)c2ccc(N(C)C)cc2)cc1OC (stereo not given) | 5.3% | u | -3.3% | -5.5 | -2.3% | i
S=c1nc[nH]c2nc[nH]c12 | u | 2.6% | u | 15.2 | 1.41µM*! | u
Fc1cc(Br)ccc1CBr | 12.2% | x | x | x | x | i
CC(C)(C)C1CCc2onc(C(=O)O)c2C1 (stereo not given) | 0.0% | 9.6% | 0.3% | -0.3 | 2.2% | u
CCc1ccccc1NC(=O)C(CC)Oc1ccccc1-c1nnc(-c2ccccc2)o1 (stereo not given) | u | -0.6% | x | x | -3.2% | u
Cc1ccc(N/C(N)=N/c2nc(CSc3nnc(C)s3)cc(=O)[nH]2)c(C)c1 | x | 0.7% | 3.55µM* | 37.4 | -0.4% | u
C/C=C(\C)C(=O)N[C@@H](c1ccccc1)[C@@H](O)C(=O)O[C@H]1C[C@@]2(O)[C@@H](OC(=O)c3ccccc3)C3[C@](C)(C(=O)[C@H](OC(C)=O)C(=C1C)C2(C)C)[C@@H](O)C[C@H]1OC[C@@]31OC(C)=O (stereo not given in full) | -19.2% | -19.9% | -63.3% | 10.5 | -15.0% | u
O=C(NC(c1cccnc1)C(F)(F)F)c1cnn(-c2nccc(-c3cccs3)n2)c1C1CC1 (stereo not given) | x | x | x | x | x | i
O=C(NCc1ccc2c(c1)CCN2C(=O)c1ccccc1)Nc1cccc(C(F)(F)F)c1 | x | 2.82µM* | x | x | -10.3% | x
CCC(C)C(C)(COC(N)=O)COC(N)=O (stereo not given) | 2.2% | x | x | x | x | i
COc1ccc(C=C(C(=O)O)c2ccc(OC)cc2)cc1 | 17.3% | -6.1% | 0.7% | 5.4 | -3.2% | u
COC(=O)c1cc(=O)n(Cc2ccco2)c(=Nc2ccc(F)c(Cl)c2)s1 | 28.2µM* | 12.6µM* | 10µM* | -22.0 | -98.2% | x
Cc1cc(OC(=O)N(C)C)nc(SCc2c(Cl)cccc2Cl)n1 | x | -26.8% | u | 7.1 | 8.91µM* | i
Cc1cccc(CN2CCCC(C(=O)c3cccc(OC(C)C)c3)C2)n1 (stereo not given) | x | u | 5.9% | 20.5 | -51.6% | 31.6µM*
C[C@]12Cc3cn[nH]c3C[C@@H]1CC[C@@H]1[C@H]2CC[C@@]2(C)[C@H]1CC[C@]2(C)O | -11.4% | x | x | x | x | x
c1ccc2c(c1)-c1cccc3cccc-2c13 | -4.3% | -2.3% | 10.9% | -11.9 | -5.5% | i
COc1ccc(C(=O)N/N=C/c2ccc(N(C)c3ccccc3)cc2)cc1 | 26.7µM* | 0.0% | u | -25.5 | -16.7% | i
O=C(Nc1nccs1)C(Cl)(Cl)Cl | -11.6% | 2.4% | -4.6% | 12.4 | -6.8% | i
CC[C@@]1(c2ccccc2OC)ON(c2ccccc2C(F)(F)F)C1=O | 22.4µM* | u | u | 13.1 | 14.1µM* | x
CCOP(=O)(CCP(=O)(OCC)OCC)OCC.C[CH2][Sn]([Cl])([Cl])[CH2]C | 18.9µM* | u | -8.9% | 12.1 | 2.1% | u
Cc1cccc(NP(=O)(Oc2ccccc2F)Oc2ccccc2F)c1 | -16.3% | 12.6µM* | 5.9% | -8.7 | -59.8% | i
C=CC(=O)Nc1sc2c(c1C(N)=O)CCCC2 | u | 15.8µM* | u | -0.5 | -52.9% | u
C[C@H]1CN([C@@H](C)CO)C(=O)c2cccc(NC(=O)Nc3ccc(C(F)(F)F)cc3)c2O[C@@H]1CN(C)C(=O)Nc1ccc(F)cc1 | 20µM* | u | u | -25.0 | -89.2% | 12.6µM*
SMILES | ATXN2 expr inh | TGFb inhibitor | uPA generation | Giardia killer | HepG2 tox | S2 tox
COc1ccccc1CNCC(O)Cn1c2ccccc2c2ccccc21 (stereo not given) | u | u | u | 26.2 | 11.2µM* | x
Cc1ccc2c(c1)[C@]13CCCC[C@@H]1[C@H](C2)N(C)CC3 | x | x | x | x | x | i
Cc1ccc(S(=O)(=O)Nc2cccc3c2O[C@H](CN(C)C(=O)Nc2cccc4ccccc24)[C@H](C)CN([C@H](C)CO)C3=O)cc1 | u | u | u | 0.8 | -85.9% | u
CCc1nc2ccc(C(=O)N3CCN(C(=O)c4ccco4)CC3)cn2c1N(C)Cc1ccc(OC)cc1 | 7.7% | u | x | x | -3.1% | i
C[N+]1(C)[C@@H]2CC(OC(=O)[C@H](CO)c3ccccc3)C[C@H]1[C@H]1O[C@@H]12 (stereo not given in full) | -2.4% | x | x | x | x | x
Oc1ccc(Cl)cc1Cc1cc(Cl)ccc1O | 28.2µM*! | u | -16.2% | -0.6 | -74.2% | u
CCOP(=O)(OCC)OCC | 4.5% | 2.5% | 6.2% | 0.3 | 2.9% | i
CC(=O)c1cccc(NC(=O)CCn2c(=O)oc3ccccc32)c1 | 13.4% | 2.6% | 2.5% | 0.2 | -52.1% | i
CC1CCCN(c2ccc(C(=O)N3CCC4(CC3)OCCO4)cc2[N+](=O)[O-])C1 (stereo not given) | -6.4% | u | -2.2% | -5.6 | -39.7% | i
CC(Oc1ccccc1)C(=O)Nc1ccc(C(=O)OCc2cc(=O)n3nc(C4CC4)sc3n2)cc1 (stereo not given) | -39.7% | -4.3% | x | x | -24.6% | u
COC12C(COC(N)=O)C3=C(C(=O)C(C)=C(N)C3=O)N1CC1C2N1C (stereo not given) | 6.31µM* | -29.2% | u | u | -66.3% | u
COC(COC(N)=O)C1=C(N2CC2)C(=O)C(C)=C(N2CC2)C1=O (stereo not given) | 3.55µM* | u | -7.1% | u | -89.2% | u
O=S(=O)(CC1CS1)c1ccc(Oc2ccccc2)cc1 (stereo not given) | -7.2% | x | x | x | x | x
CC(=O)OC1C(O)C(C)OC(OC2C(OC(=O)C3CCC4C(C3)OC3(CC(OC(=O)/C=C/c5ccccc5)C(C)CO3)C43CO3)OC(C)C(O)C2OC(C)=O)C1O (stereo not given) | 0.212µM* | u | -11.6% | u | 4.1% | u
CCN1C(=O)c2ccccc2Sc2ccc(NC(=O)Nc3ccc(Br)c(C)c3)cc21 | u | u | x | x | -2.4% | u
